Assay [1] deals with Human papillomavirus type 1a protein E7 (residues 44-93). Put plainly: HPV1a E7 fragment binders on microarrays, primary screen, biochemical, small-molecule microarray, residues 44-93, 635 nm fluorescence (AID 1108).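 Further: E7 fragment applied at 1 µg/mL in TBST for 1 h at 4 C; score combines spot fluorescence with its signal to noise ratio.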 Particulars: small-molecule microarray binding, fluorescence 635 nm; higher = more signal.
The nature of assay [2]: modulators of HCV replicon luciferase signal, primary screen, HCV replication inhibitor project, Huh7 cells, luciferase reporter (AID 1109).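 Further: huh7 hepatoma cells harbouring a luciferase neomycin HCV replicon reporter; luciferase luminescence as measure of HCV replicon replication; test concentration not given here.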 The following applies: 48 h, higher = more signal. Background: Replicon systems follow genome replication, usually without infectious particles.
Assay [3] concerns the target Left-right determination factor 2 (Homo sapiens) (UniProt O00292). As to the kind of experiment: LEFTY2 binders on small-molecule microarrays, primary screen, biochemical, small-molecule microarray, 635 nm fluorescence scan (AID 1110). Particulars: LEFTY2 binding, higher = more signal.
Assay [4] concerns the target Calmodulin-1 (Homo sapiens) (UniProt P0DP23). As to the kind of experiment: CALM1 binders on microarrays, EGTA buffer, profiling panel, biochemical, small-molecule microarray, Cy5-labelled CALM1 (AID 1111).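 Further: labelled calmodulin applied in Tris saline Tween buffer holding calcium plus EGTA and DTT.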 Particulars: Cy5-CALM1 binding fluorescence, higher = more signal.
For assay [5] the target is unchanged. As to the kind of experiment: calcium-bound CALM1 binders on microarrays, profiling panel, artefact control for SMM control-protein annotation, biochemical, small-molecule microarray, Cy5-labelled CALM1, plus calcium (AID 1112).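 Further: score merges spot fluorescence with signal to noise from triplicate slides.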 Particulars: Cy5-CALM1 binding fluorescence, higher = more signal.
Assay [6] can be described thus: small-molecule microarray binders of probe aWnt5a, primary screen, biochemical, biotinylated probe, 635/667 nm fluorescence (AID 1113).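 Further: score merges 667 nm fluorescence intensity with signal-to-noise per printed feature.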 Particulars: higher = more signal.
Assay [7] is described as follows: small-molecule microarray binders of probe aShh, primary screen, biochemical, biotinylated probe, 635/667 nm fluorescence (AID 1114).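 Further: probe is biotin-labelled aShh protein from a stem cell growth factor screen; measures binding of labelled protein to compounds printed on the slide; score merges feature fluorescence at 667 nm with signal-to-noise.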 The following applies: higher = more signal.
The nature of assay [8]: small-molecule microarray binders of probe aNog, primary screen, biochemical, biotinylated probe, 635/667 nm fluorescence (AID 1115).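 Further: probe is biotinylated aNog protein used at 0.15 µg/mL for 1 h at 4 C; z-score combines 667 nm fluorescence of each spot with its signal to noise.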 Particulars: higher = more signal.
Assay [9] concerns the target Torsin-1A-interacting protein 1 (Homo sapiens) (UniProt Q5JTV8). As to the kind of experiment: LAP1 binders from COS7 cell lysate, primary screen, small-molecule microarray, 635/667 nm fluorescence (AID 1116). Particulars: COS7-hLAP1 lysate binding, 635 nm fluorescence, higher = more signal.
In assay [10] the target is Alpha-bungarotoxin (Bungarus multicinctus) (UniProt P60615). Put plainly: alpha-bungarotoxin binders on microarray, profiling panel, artefact control for SMM control protein annotation, biochemical, small-molecule microarray, Alexa647 label, 635/667 nm fluorescence (AID 1117). The following applies: alpha-BTX-A647 binding fluorescence, higher = more signal.
The target of a further assay is Albumin (Bos taurus) (UniProt P02769). Put plainly: bovine serum albumin binders on microarray, profiling panel, artefact control for SMM control protein annotation, biochemical, small-molecule microarray, Alexa647 label, 635/667 nm fluorescence (AID 1118).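 Further: score merges 667 nm emission intensity and signal-to-noise per printed compound spot.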 Particulars: BSA-A647 binding, fluorescence 635 nm, higher = more signal.
Assay [11] is described as follows: small-molecule microarray binders of probe aXIP, primary screen, biochemical, NeuroSMM set, 635/667 nm fluorescence (AID 1119).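 Further: probe is the protein aXip251-270 applied at 1 µg/mL to compound-printed slides; binding of probe to printed compounds measured as 667 nm fluorescence plus signal to noise.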 The following applies: higher = more signal, called active from +8 up or from −8 down.
Assay [12] is described as follows: small-molecule binders of probe aNOTCH3, primary screen, biochemical, small-molecule microarray, 635/667 nm fluorescence (AID 1120).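 Further: probe is a biotin-tagged antibody raised against NOTCH3 rather than NOTCH3 protein; score merges spot fluorescence near 667 nm with spot signal to noise.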 The following applies: higher = more signal.
Assay [13] can be described thus: small-molecule binders of probe aNOTCH2, primary screen, biochemical, small-molecule microarray, 635/667 nm fluorescence (AID 1121).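 Further: score merges feature fluorescence read at 667 nm with its signal to noise.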 The following applies: higher = more signal.
Assay [14] deals with Carbonic anhydrase 2 (Homo sapiens) (UniProt P00918). Put plainly: CAII small-molecule binders, profiling panel, biochemical, small-molecule microarray, Alexa647-labelled CAII (AID 1122). Particulars: CAII-A647 binding fluorescence, higher = more signal.
The nature of assay [15]: COS7 lysate on small-molecule microarray, probe aHis, 635 nm (AID 1123).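 Further: z-score combines 667nm fluorescence intensity with signal-to-noise per printed compound spot.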 The following applies: COS7 cell lysate, fluorescence, higher = more signal.
Assay [16] is described as follows: compound binding in COS7 lysate, probe aLAP1, primary screen, cell lysate, small-molecule microarray (AID 1124).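 Further: lysate comes from COS7 cells expressing LAP1 and is applied at 0.3 µg/mL; score merges spot fluorescence near 667 nm with signal-to-noise over triplicate slides.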 The following applies: probe aLAP1, fluorescence, higher = more signal.
Another assay relates to Sam68 (KHDRBS1). Put plainly: Sam68 small-molecule binders, primary screen, biochemical, small-molecule microarray, 635 nm fluorescence (AID 1125).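 Further: score merges 667 nm channel intensity with signal to noise over triplicate slides.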 Particulars: small-molecule microarray binding, higher = more signal.
Assay [17] deals with Chordin-like protein 2 (CHRDL2). As to the kind of experiment: CHRDL2 small-molecule binders, primary screen, biochemical, small-molecule microarray, 635 nm fluorescence (AID 1126).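 Further: printed compound slides probed with Chrdl2 protein at 4 µg/mL for 1 h at 4 C; score merges 667 nm emission intensity with signal to noise over three replicate slides.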 Particulars: small-molecule microarray binding, fluorescence 635 nm; higher = more signal.
Assay [18] deals with Concanavalin-A (Canavalia ensiformis) (UniProt P02866). As to the kind of experiment: ConA small-molecule binders, primary screen, artefact control for SMM control protein annotation, biochemical, small-molecule microarray, Alexa647 label, 635 nm (AID 1127).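 Further: z combines 667 nm emission intensity with signal-to-noise across three replicate slides.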 Particulars: ConA-A647 binding fluorescence, higher = more signal.

Each structure is given as a SMILES string. The source made the active and inactive calls.

Left-right determination factor 2 (Homo sapiens), sequence (O00292 whole entry, looked up): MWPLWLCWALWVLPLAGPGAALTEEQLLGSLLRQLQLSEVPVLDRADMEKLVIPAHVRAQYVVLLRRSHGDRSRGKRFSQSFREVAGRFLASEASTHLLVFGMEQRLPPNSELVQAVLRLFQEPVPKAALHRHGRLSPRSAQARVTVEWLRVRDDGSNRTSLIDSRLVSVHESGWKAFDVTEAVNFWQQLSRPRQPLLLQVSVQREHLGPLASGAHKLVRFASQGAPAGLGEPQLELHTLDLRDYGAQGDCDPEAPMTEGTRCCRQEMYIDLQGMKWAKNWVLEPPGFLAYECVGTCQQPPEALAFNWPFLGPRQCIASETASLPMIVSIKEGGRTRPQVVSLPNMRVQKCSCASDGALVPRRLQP
Concanavalin-A (Canavalia ensiformis), sequence (P02866 whole entry, looked up): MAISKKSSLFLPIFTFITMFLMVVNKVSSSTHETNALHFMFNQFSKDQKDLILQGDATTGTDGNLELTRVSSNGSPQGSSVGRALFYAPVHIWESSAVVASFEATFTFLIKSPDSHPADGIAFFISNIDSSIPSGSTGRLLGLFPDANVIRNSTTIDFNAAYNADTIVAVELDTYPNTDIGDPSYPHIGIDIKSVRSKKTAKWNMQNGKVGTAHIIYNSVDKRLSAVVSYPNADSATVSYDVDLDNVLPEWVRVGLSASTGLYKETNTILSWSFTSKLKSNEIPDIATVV
Alpha-bungarotoxin (Bungarus multicinctus), sequence (P60615 whole entry, looked up): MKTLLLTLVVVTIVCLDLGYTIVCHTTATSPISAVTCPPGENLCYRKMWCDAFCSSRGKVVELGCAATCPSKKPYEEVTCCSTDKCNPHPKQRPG
Torsin-1A-interacting protein 1 (Homo sapiens), sequence (Q5JTV8 whole entry, looked up): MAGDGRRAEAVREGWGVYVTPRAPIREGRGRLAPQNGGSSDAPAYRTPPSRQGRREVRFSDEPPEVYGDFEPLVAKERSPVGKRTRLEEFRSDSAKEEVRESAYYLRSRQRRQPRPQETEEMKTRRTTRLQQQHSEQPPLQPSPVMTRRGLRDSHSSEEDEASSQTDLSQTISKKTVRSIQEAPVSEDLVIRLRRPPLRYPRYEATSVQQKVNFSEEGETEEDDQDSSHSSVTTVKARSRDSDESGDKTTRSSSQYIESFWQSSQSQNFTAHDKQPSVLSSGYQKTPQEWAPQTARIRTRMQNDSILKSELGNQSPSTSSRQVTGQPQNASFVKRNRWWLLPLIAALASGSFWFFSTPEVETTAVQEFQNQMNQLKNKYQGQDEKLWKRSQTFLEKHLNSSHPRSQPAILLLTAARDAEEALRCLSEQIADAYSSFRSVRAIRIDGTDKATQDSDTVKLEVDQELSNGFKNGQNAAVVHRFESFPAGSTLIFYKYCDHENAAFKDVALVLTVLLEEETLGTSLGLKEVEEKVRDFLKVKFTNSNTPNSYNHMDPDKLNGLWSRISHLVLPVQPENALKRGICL
Albumin (Bos taurus), sequence (P02769 whole entry, looked up): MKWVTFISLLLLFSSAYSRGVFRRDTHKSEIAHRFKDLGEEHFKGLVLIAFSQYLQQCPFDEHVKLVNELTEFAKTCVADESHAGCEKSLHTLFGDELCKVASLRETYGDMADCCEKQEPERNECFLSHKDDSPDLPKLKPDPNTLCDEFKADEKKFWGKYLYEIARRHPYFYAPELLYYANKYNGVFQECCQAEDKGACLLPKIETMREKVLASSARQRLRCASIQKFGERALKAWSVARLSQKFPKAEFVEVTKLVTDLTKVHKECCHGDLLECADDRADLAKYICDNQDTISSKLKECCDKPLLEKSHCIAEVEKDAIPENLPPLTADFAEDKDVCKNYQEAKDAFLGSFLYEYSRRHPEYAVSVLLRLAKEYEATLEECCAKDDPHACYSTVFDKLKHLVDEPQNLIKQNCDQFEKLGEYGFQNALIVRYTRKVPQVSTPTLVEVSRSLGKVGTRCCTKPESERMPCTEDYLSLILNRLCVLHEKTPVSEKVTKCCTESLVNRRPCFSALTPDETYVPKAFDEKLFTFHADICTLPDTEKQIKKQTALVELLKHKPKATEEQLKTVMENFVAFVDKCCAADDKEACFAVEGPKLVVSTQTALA

Take `CC1=C2[C@@H](CCc3ccccc3)OB(O)C[C@@H]2[C@@H]2C(=O)C=CC(=O)[C@@H]2C1`: the composite z-score was 0.808 in assay [1]; 1.12 in assay [3]; 0.281 in assay [4]; -0.172 in assay [5]; 0.0101 in [6]; -0.214 in assay [7]. The composite z-score in [8] was -0.375; in assay [9], 0.464; in assay [10] it was 1.2; with Albumin (Bos taurus), 0.393; in assay [12], -0.0677; in assay [13] it was 0.0777. In addition, the composite z-score in [14] is 0.298; in assay [15] it was -0.0088; in [16] it was 0.0435; with Sam68 (KHDRBS1), 1.01; in [17] it was 0.483; in assay [18] it was 0.793. The same compound yielded a z-score in assay [2] of -2.13. Moreover, in assay [11], the composite Z-score is 1.64 (inactive).
Regarding `Cc1ccc(S[C@]2(C(=O)O)CC(=O)N(Cc3ccccc3C(F)(F)F)[C@@H]2c2ccc(CO)cc2)cc1`, the composite z-score was 0.973 in [1]; -0.587 in assay [3]; -0.317 in [4]; 0.228 in assay [5]; -0.176 in [6]; -0.138 in assay [7]. Also, the composite z-score in [8] was -0.321; in assay [9], 0.914; in assay [10], -0.115; in the assay with Albumin (Bos taurus), -0.283; in assay [12] it was -0.128; in assay [13], -0.164. The composite z-score in [14] is 0.653; in assay [15], 1.79; in [16] it was -0.67; with Sam68 (KHDRBS1) it was -0.298; in assay [17] it was -1.6; in [18], -0.373. The z-score in assay [2] was determined as 0.0788. Also, the composite Z-score in assay [11] is -0.612 (inactive).
Take `CCCC=C(CCC)[C@@H](NS(=O)(=O)c1cccc2cccnc12)c1ccc(C(=O)OC)cc1`: the composite z-score in assay [1] is 0.591; in assay [3], 0.804; in [4] it was 0.156; in [5] it was -0.2; in assay [6] it was 1.77; in assay [7], 0.0093. Moreover, the composite z-score in [8] is 3.92; in assay [9] it was 0.354; in assay [10], -0.0527; in the assay with Albumin (Bos taurus), -0.207; in assay [12], 2.12; in assay [13] it was 1.16. The composite z-score in assay [14] stood at 0.771; in [15] it was 0.313; in assay [16] it was 0.392; with Sam68 (KHDRBS1), 0.287; in assay [17] it was 0.599; in [18] it was 0.782. This compound had a z-score in assay [2] of 0.347. The composite Z-score in assay [11] was 0.242 (inactive).
With `CCCC[C@@H](O)C1=C(COc2ccccc2)Cn2c(=O)n(-c3ccccc3)c(=O)n2[C@H]1CO`, the composite z-score is -0.616 in [1]; 0.0253 in assay [3]; -0.634 in assay [4]; -0.116 in assay [5]; -0.124 in assay [6]; -0.248 in [7]. The composite z-score in [8] was -0.182; in [9], -0.222; in assay [10], -1.62; in the assay with Albumin (Bos taurus), -0.0711; in assay [12], -0.187; in assay [13], -0.148. The composite z-score in [14] was -0.0781; in [15] it was 0.725; in [16], 0.148; in the assay on Sam68 (KHDRBS1), -0.247; in assay [17], 0.0826; in assay [18], -0.494. Besides, the z-score in [2] is -1.52. Moreover, in assay [11], the composite Z-score was -0.116 (inactive).
With `COc1ccccc1CN1C(=O)c2ccccc2[C@@]2(Cc3ccccc3N(C3CC3)C2=O)[C@@H]1c1ccc(CO)cc1`, the composite z-score is -0.447 in assay [1]; -0.921 in assay [3]; 0.117 in assay [4]; -0.164 in assay [5]; -0.131 in [6]; 0.0062 in [7]. Moreover, the composite z-score is -0.422 in assay [8]; -0.455 in [9]; 0.134 in [10]; 0.0999 in the assay with Albumin (Bos taurus); -0.15 in assay [12]; -0.112 in assay [13]. Moreover, the composite z-score in [14] was 0.669; in assay [15] it was 0.165; in assay [16] it was -0.978; in the assay with Sam68 (KHDRBS1), -0.557; in assay [17] it was -0.39; in assay [18], 0.107. The z-score in [2] was -0.344. In assay [11], the composite Z-score was 0.794 (inactive).
On to `COc1cc(C(O)C2C=CC3C(=O)N(C)C(=O)C3N2NC(=O)OC(C)(C)C)cc(OC)c1OC` (stereo not given), for which the composite z-score in assay [1] worked out at 0.968; in assay [3] it was 0.0493; in assay [4], 1.34; in assay [5], 0.12; in assay [6] it was 0.343; in assay [7] it was 0.848. Further, the composite z-score amounted to 1.6 in assay [8]; 0.102 in assay [9]; 0.312 in [10]; 1.03 with Albumin (Bos taurus); 0.576 in [12]; 0.46 in assay [13]. The composite z-score in [14] was 0.682; in [15], 2.63; in [16] it was 0.954; with Sam68 (KHDRBS1) it was 1.26; in [17], -0.217; in assay [18], 0.92. For the same compound, the z-score in assay [2] is -0.639. For the same compound, the composite Z-score in assay [11] was 0.523 (inactive).

The record behind these values is PubChem BioAssay.
